Compound activity as filed in PubChem.
Sampled rows, rich in hits. Any-hit rate of the full collection: about 2.2%.
MITF TRPM1 inh = inhibitors of MITF-dependent TRPM1 promoter reporter, primary screen, cell-based, SK-MEL-5, single point, luciferase; inhibition, % at 12.5 µM; SK-MEL-5 TRPM1 promoter luciferase, 24 h; 330,000 compounds, 0.83% hits; AID 488899, 2010;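 active = mean inhibition across replicates of 60% or more, whatever share of single replicates reaches that level; inconclusive = some that reach 60%, reason not given; inactive = mean inhibition across replicates below 60%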
PAX8 inh HTS = inhibitors of PAX8-driven TPO luciferase reporter, primary screen, RMG-I cells, single concentration; AID 652154, 2013; 360,000 compounds, 1.2% hits; SteadyGlo, 24 h; inhibition, % at 12.6 µM;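 active = mean replicate inhibition at least 60% with every replicate also reaching 60%; inconclusive = only one of the two criteria is met; inactive = mean below 60% and not all replicates reaching 60%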;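 note: luciferase light reporting Pax8 driven TPO promoter activity; plate controls were median of neutral control wells for no effect and mitoxantrone controls for full effect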
Shn3 3UTR inh = reduction of Shn3 3'UTR firefly luciferase signal, primary screen, Schnurri-3 inhibitor project, cell-based, Clone20 osteoblasts, set 2; Clone20 osteoblast Shn3 3'UTR firefly luciferase, 24 h; inhibition, % at 12.5 µM; 360,000 compounds, 0.52% hits; AID 588674, 2011;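 active = mean inhibition of at least 75% with every replicate also reaching 75%; inconclusive = mean inhibition at least 75% but some replicate below; inactive = mean inhibition below 75%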;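 note: 0% = median of neutral control wells and 100% = pilot-screen positive control compound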
LGR2 antag = inhibitors of bursicon-induced LGR2 CRE-luciferase signal, primary screen, cell-based, HEK293, CRE-luciferase reporter, bursicon stimulation | 380,000 compounds, 0.35% hits | bursicon-stimulated, 4 h | Drosophila bursicon receptor LGR2 (rickets) | inhibition, % at 9.99 µM | AID 720647, 2013;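 active = drop in luminescence signal, shown as inhibition above about 50% in the replicate tests, limit read from the data, passing the limit was not always enough; inconclusive = probably only some replicates passing the limit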;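 note: agonist challenge used bursicon conditioned medium at about half maximal strength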
EBV LMP1 NFkB = EBV LMP1-driven NF-kappaB luciferase reporter inhibitors, primary screen, cell-based, luminescence, single point. AID 504558, 2011. 350,000 compounds, 0.69% hits. inhibition, % at 12.5 µM. LMP1-induced NF-kappaB luciferase reporter cells; in the data active = inhibition above about 41%; inconclusive = no clear call, values can overlap the other calls;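 note: 0% = neutral control wells and 100% = reference inhibitor control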
EWS-Fli block = EWS/Fli-driven NR0B1 reporter inhibitors, primary screen, A673 cells, NR0B1 luciferase, luminescence, MLPCN library. 350,000 compounds, 0.67% hits. viability-normalised. AID 651661, 2012. inhibition, % at 12.6 µM;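 active = mean inhibition of at least 50% after viability correction, with every replicate also passing that limit; inconclusive = mean reaches 50% but only one of two replicates passes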;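 note: firefly luciferase signal divided by Alamar Blue viability fluorescence both relative to DMSO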
Active calls of the source: *; ? = inconclusive; nt = no result given; ! = not confirmed by another sample.

SMILES	MITF TRPM1 inh	PAX8 inh HTS	Shn3 3UTR inh	LGR2 antag	EBV LMP1 NFkB	EWS-Fli block
C[C@@H]1CN([C@@H](C)CO)C(=O)Cc2cc(NC(=O)Nc3cccc4ccccc34)ccc2O[C@@H]1CN(C)Cc1ccncc1	nt	47.0	nt	nt	nt	nt
COc1ccc(/C=C\C(=O)NCC(=O)N/N=C/c2ccc(O)cc2O)cc1	0.5	0.3	nt	-14.0	13.9	3.9
CC(C)NC(=O)NCC[C@H]1CC[C@@H](NS(=O)(=O)c2ccc(-c3ccccc3)cc2)[C@@H](CO)O1	nt	10.0	nt	-21.6	nt	-2.6
CC(C)(C)C(=O)Nc1ccc(Sc2ccc([N+](=O)[O-])cc2)cc1	3.8	-1.9	47.9	22.5	24.2	11.9
N#Cc1c(N)[nH]c2ccc(Sc3ccccc3)cc12	12.7	38.3	-4.5	-19.6	4.1	60.7*
C[C@H](CO)N1C[C@H](C)[C@@H](CN(C)Cc2ccc(-c3ccccc3)cc2)Oc2cc(C#C[C@@H](C)O)ccc2S1(=O)=O	nt	74.0*	nt	27.2	nt	-1.5
C[C@@H]1CN([C@H](C)CO)C(=O)c2cc(NC(=O)CCN3CCOCC3)ccc2O[C@@H]1CN(C)S(C)(=O)=O	nt	0.6	nt	15.7	nt	-2.2
CO[C@@H]1CN(C)C(=O)c2ccc(NC(=O)C3CCCC3)cc2OC[C@@H](C)N(C(C)=O)C[C@@H]1C	nt	-3.8	nt	2.7	nt	nt
C[C@@H]1CCCCO[C@@H](CN(C)Cc2ccccc2)[C@@H](C)CN([C@H](C)CO)C(=O)c2cc(NC(=O)CCCN(C)C)ccc2O1	nt	-8.4	nt	nt	nt	-4.4
CC(=O)N1c2ccc(S(=O)(=O)N3CCC(C(=O)Nc4cccc(Cl)c4)CC3)cc2CC1C (stereo unspecified)	17.1	45.5	89.1*	8.1	7.9	25.3
COC/C=C/C1=CC2=CC(=O)C(C)(OC(=O)c3cnc4ccccc4n3)C(=O)C2=CN1C1CC1 (stereo unspecified)	6.8	65.9*	-6.3	-5.0	-18.4	-30.7
O=C(Nc1cccc(S(=O)(=O)NC2=NCCC2)c1)C1CC(=O)N(c2ccc3c(c2)OCCO3)C1 (stereo unspecified)	4.0	-3.9	87.2*	5.1	5.0	9.6
COc1ccc(CNC(=O)C(c2ccncc2)N(C(=O)Cc2cccs2)c2ccccc2)cc1 (stereo unspecified)	20.4	7.1	-8.3	-7.8	-0.2	5.4
C[C@@H]1CN([C@@H](C)CO)C(=O)c2cc(C#CC3CCCCC3)cnc2O[C@H]1CN(C)Cc1ccncc1	nt	nt	nt	-6.2	nt	3.0
O=C(Nc1ncccc1O)c1ccc2c(c1)OCCO2	-21.0	-61.3	-133.9	-33.4	32.4	-38.7
Cc1ccc(-c2ccc3c(c2)O[C@@H](CN(C)C)[C@@H](C)CN([C@H](C)CO)S3(=O)=O)cc1	nt	-7.4	nt	-20.1	nt	-5.5
Cc1nnc(NC(=O)c2ccc(N3CCCC3=O)cc2)s1	-87.2	-96.3	-50.1	-22.3	-23.4	-21.0
CC(=O)OCCCNc1cc(Sc2ccc(Cl)cc2)c2nonc2c1[N+](=O)[O-]	75.3*	4.2	?	?	27.3	-0.6
CC1(C)CC(=O)C(N=Nc2ccc3ncsc3c2)=C(O)C1	-2.0	nt	-49.0	nt	-6.2	nt
CN1C(=O)c2cc(NC(=O)Cc3ccccc3)ccc2OC[C@H]2O[C@H](CC(=O)NCC3CC3)CC[C@H]21	nt	5.6	nt	24.7	nt	-1.3
CCCCOC(=O)NC1CCS(=O)(=O)C1 (stereo unspecified)	0.9	nt	4.2	nt	-0.7	nt
Cc1ccccc1OCc1n(CC(=O)OC2CC(C)CCC2C(C)C)c2ccccc2[n+]1C (stereo unspecified)	97.4*!	105.4*	5.9	74.7*	-4.3	?
c1ccc(-c2nn(-c3ccccc3)[n+](-c3ccccc3)n2)cc1	62.4*	77.0*	36.9	9.8	0.1	10.5
CC(=O)c1cc(NC(=O)c2cccc(C(F)(F)F)c2)c(=O)oc1C	6.2	88.5*	14.8	16.0	0.2	44.8
C[C@@H]1CCCCO[C@@H](CN(C)C(=O)Nc2ccc(C(F)(F)F)cc2)[C@H](C)CN([C@@H](C)CO)C(=O)c2cc(NS(=O)(=O)c3ccc(Cl)cc3)ccc2O1	nt	69.0*	nt	0.7	nt	1.2
SMILES	MITF TRPM1 inh	PAX8 inh HTS	Shn3 3UTR inh	LGR2 antag	EBV LMP1 NFkB	EWS-Fli block
C[C@H](CO)N1C[C@H](C)[C@H](CN(C)C(=O)c2ccc3c(c2)OCO3)Oc2cc(-c3cncnc3)ccc2S1(=O)=O	nt	nt	nt	-3.8	nt	-8.2
Cc1cccc(Nc2nc(N)nc(CSc3nccc(C)n3)n2)c1	-18.0	-24.7	23.1	nt	-4.5	nt
Cc1c(P(=S)(c2ccccc2)c2ccccc2)[n+]2ccccc2n1CCc1ccccc1	nt	88.8*	-1.1	22.2	nt	16.7
CCS(=O)(=O)Nc1ccc2c(c1)C(=O)N(C)C[C@@H](OC)[C@@H](C)CN(Cc1nccs1)[C@H](C)CO2	nt	nt	nt	-5.8	nt	2.3
O=C1CSC(=S)N1Cc1ccccc1	nt	-6.1	-15.0	18.4	41.5*	-2.3
C[C@H](CO)N1C[C@H](C)[C@@H](CN(C)C(=O)Nc2ccc3c(c2)OCO3)Oc2cc(C#Cc3ccncc3)ccc2S1(=O)=O	nt	100.2*	nt	-1.5	nt	49.0
CCCCCSc1nc2c(c(=O)[nH]c(=O)n2C)n1CC	-12.3	-14.4	-2.0	9.4	81.8*	17.9
O=[N+]([O-])c1ccc(Sc2cc[n+]([O-])c3ccccc23)c([N+](=O)[O-])c1	90.4*	22.4	-9.9	?	-13.4	-8.9
CC1Sc2ccc(S(=O)(=O)N3CCC(C(=O)Nc4ccc(Cl)cc4)CC3)cc2NC1=O (stereo unspecified)	18.9	53.8	89.3*	42.6	30.5	16.2
CCOC(=O)N1CCC(N2C(=O)c3ccccc3C2Nc2cc(OC)c(OC)c(OC)c2)CC1 (stereo unspecified)	5.9	nt	8.4	-2.8	7.2	2.3
O=C(c1ccc(S(=O)(=O)c2ccc(F)cc2)c([N+](=O)[O-])c1)N1CCCCCC1	47.8	-24.2	92.2*	45.5	18.8	-13.9
O=C(Nc1cccc(NC(=O)c2ccc([N+](=O)[O-])o2)c1)c1ccco1	63.9*	92.2*	8.3	6.3	-20.9	28.8
CC1CCC(C(C)C)C(OC(=O)Cn2c(-c3ccc(Br)cc3)[n+](C)c3ccccc32)C1 (stereo unspecified)	90.7*	100.4*	20.8	77.8*	-0.7	21.0
Fc1cccc(CN2C[C@@H]3N[C@H](C2)C3c2ccc(-c3ccccc3)cc2)c1 (stereo partly specified)	nt	89.0*!	nt	-30.0	nt	-7.0
CCOc1ccc2c(C)c(Cl)c(=O)oc2c1	2.0	nt	-5.5	nt	64.2*	nt
CCOC(=O)c1c(CSC(=N)N)n(-c2ccccc2)c2cc(Br)c(OC(C)=O)cc12	nt	7.8	-54.5	62.6*	-48.2	25.3
Cc1ccc(CC2S/C(=C(/C#N)C(=O)NCc3ccco3)N(c3ccccc3)C2=O)cc1 (stereo unspecified)	4.7	nt	12.4	nt	4.1	nt
